Consider 13 compounds from PubChem BioAssay (Tox21).

SMILES strings stand for the structures. Where “and” joins values, the source holds several entries; their conditions need not be identical. Identical values can stand only once. Inconclusive results are not listed. Calls of active or inactive are those of the source. Unless noted, the call rests on the fitted dose curve; in most records, active means well fitted curve in the direction sought with a large enough effect in the repeat runs; inconclusive means weak or mixed curves; inactive means no such curve, though single readings can be large; an effect the other way counts as inactive or inconclusive.

The nature of experiment [1]: A CellTox Green Cytotoxicity Assay to monitor cytotoxicity in HepG2 cells - 32 hour (AID 1224883). Further: nearly all actives have a fitted effect of over 50% in size. Further: potency means the concentration at half of the fitted maximal effect. Put shortly:
(§1)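 Fluorescent DNA-binding dye, 600 HepG2 cells/well, 5 h preincubation then compound in DMSO; same plates read at 0–40 h, 37 C.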

Experiment [2] is described as follows: A CellTox Green Cytotoxicity Assay to monitor cytotoxicity in HEK293 cells - 8 hour (AID 1224884). Further: nearly all actives have a fitted effect of over 35% in size. Put shortly: (§2)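 Homogeneous no-lysis format: HEK293 cell suspension mixed with CellTox Green reagent, seeded, incubated 5 h at 37 C/5% CO2, then dosed by pintool with compound in DMSO.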
Experiment [3] can be described thus: qHTS RealTime-Glo MT Cell Viability Assay in HepG2 cells - 16 hour (AID 1224885). Further: nearly all actives have a fitted effect of over 50% in size. Further: potency means the concentration at half of the fitted maximal effect. Put shortly: (§3)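 Viability was tracked continuously by NanoLuc luminescence from prosubstrate reduced by living HepG2 cells, at successive time points over 40 h of compound exposure. Cells with reagent were preincubated 5 h at 37 °C before compound addition.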
A general note: qHTS replaces the single test concentration by a dilution series.

The nature of experiment [4]: qHTS RealTime-Glo MT Cell Viability Assay in HEK293 cells - 24 hour (AID 1224886). Further: nearly all actives have a fitted effect of over 50% in size. Further: potency means the concentration at half of the fitted maximal effect. In a few lines:
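Viability tracked continuously by luminescence as live cells reduce a prosubstrate for NanoLuc; HEK293 cells preincubated 5 h, compound-treated at 37 C, and read at 0, 8, 16, 24, 32 and 40 h.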

Experiment [5] can be described thus: qHTS RealTime-Glo MT Cell Viability Assay in HEK293 cells - 8 hour (AID 1224887). Further: nearly all actives have a fitted effect of over 50% in size. Further: potency means the concentration at half of the fitted maximal effect. Put shortly:
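Measured as luminescence from the same continuously cultured HEK293 wells at successive time points (0, 8, 16, 24, 32, 40 h) after compound addition. Reagent present from seeding; dosing at 5 h; incubation 37 C.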

A short description of experiment [6]: A CellTox Green Cytotoxicity Assay to monitor cytotoxicity in HEK293 cells - 16 hour (AID 1224888). Further: nearly all actives have a fitted effect of over 35% in size. Put shortly: as §2
A short description of experiment [7]: qHTS RealTime-Glo MT Cell Viability Assay in HepG2 cells - 0 hour (AID 1224889). Further: nearly all actives have a fitted effect of over 50% in size. Put shortly: as §3
Experiment [8] can be described thus: A CellTox Green Cytotoxicity Assay to monitor cytotoxicity in HepG2 cells - 8 hour (AID 1224890). Further: nearly all actives have a fitted effect of over 45% in size. In a few lines:
as §1

Experiment [9] is described as follows: qHTS assay to identify small molecule antagonists of the estrogen receptor alpha (ER-alpha) signaling pathway using the BG1 cell line in the presence of 0.1 nM 17-beta-estradiol - cell viability counter screen (AID 1259241). Further: nearly all actives have a fitted effect of over 40% in size. Further: potency means the concentration at half of the fitted maximal effect. In a few lines:
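Cytotoxicity counter-screen: live-cell protease activity measured by fluorescence (30 min reagent step) in the same wells. Cells were VM7Luc4E2 with endogenous ER-alpha and ERE-driven luciferase, treated 22 hr at 37C alongside 0.1 nM 17beta-estradiol final.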

Experiment [10] is described as follows: qHTS assay to identify small molecule antagonists of the androgen receptor (AR) signaling pathway using the MDA cell line in the presence of 0.5 nM R1881 - cell viability counter screen (AID 1259242). Further: nearly all actives have a fitted effect of over 45% in size. Further: potency means the concentration at half of the fitted maximal effect. In a few lines:
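Human breast carcinoma MDA-kb2 cells, cultured without CO2, receive compounds alongside 0.5 nM (final) R1881 agonist. After 16 hr at 37C, viability is taken as live-cell protease signal.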

The nature of experiment [11]: qHTS assay to identify small molecule phospholipidosis (PLD) inducers (AID 1259344; active means well fitted curve in the direction sought with a large enough effect; an effect the other way counts as inactive or inconclusive; further: potency means the concentration at half of the fitted maximal effect). In a few lines: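 Read-out is LipidTOX Red fluorescence (ex 595/em 615) imaged in HepG2 cells after 24 h compound exposure at 37 C, with Hoechst nuclear counterstain (ex 352/em 461) allowing per-cell normalisation.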
Experiment [12] can be described thus: qHTS assay to identify small molecule HDAC inhibitors (AID 1259364).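 Further: wild-type HCT-116 cells with endogenous class I/II HDAC activity; top concentration of the series differs between compounds; nearly all actives have a fitted effect of over 45% in size.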 Put shortly:
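After a 2 hr compound incubation (37C, 5% CO2), HCT-116 cells seeded at 1,500/well the day before received HDAC-Glo reagent; signal read as luminescence after 30 min at room temperature.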

A short description of experiment [13]: qHTS assay to identify small molecule HDAC inhibitors - cell viability counter screen (AID 1259365). In a few lines: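 CellTiter-Glo luminescence (30 min, room temperature) reported viability after a 2 h compound exposure at 37 C. Cells: wild-type HCT-116, 1,500 per well, seeded the night before.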
A short description of experiment [14]: qHTS assay to identify small molecule agonists of the sonic hedgehog signaling (Shh) pathway - cell viability counter screen (AID 1259366). Further: nearly all actives have a fitted effect of over 50% in size. Further: potency means the concentration at half of the fitted maximal effect. Put shortly:
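Cytotoxicity counter screen: CellTiter-Fluor reagent added after 23 h compound exposure, then 1 h at 37C and fluorescence read. Cells were 3T3 Gli1-Luc, seeded 2,000 per well and dosed 4 h post-plating.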

Experiment [15] is described as follows: qHTS assay to identify small molecule antagonists of the sonic hedgehog signaling (Shh) pathway - cell viability counter screen (AID 1259367). Further: nearly all actives have a fitted effect of over 55% in size. Further: potency means the concentration at half of the fitted maximal effect. In a few lines: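 Fluorescence read-out (CellTiter-Fluor, 1 hr at 37C) taken after 23 hr compound treatment of 3T3 Gli1-Luc cells stimulated with conditioned medium. Cells were seeded at 2,000 per well and pre-incubated 4 hr.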

Experiment [16] is described as follows: qHTS assay to identify small molecule agonists of the sonic hedgehog signaling (Shh) pathway (AID 1259368; calls by dose curve;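 further: NIH/3T3-derived 3T3Gli1-Luc cells carrying a stable Gli1-driven firefly luciferase reporter; series mostly up to about 92 µM; nearly all actives have a fitted effect of over 15% in size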). In a few lines: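 Stable NIH/3T3 Gli1-Luc reporter clone; 24 hr cpd exposure after a 4 hr settling period; luminescence endpoint.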
A short description of experiment [17]: qHTS assay to identify small molecule antagonists of the sonic hedgehog signaling (Shh) pathway (AID 1259369; calls by dose curve; further: nearly all actives have a fitted effect of over 45% in size; further: potency means the concentration at half of the fitted maximal effect). In a few lines: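 Gli1 transcriptional reporter (firefly Luc) in NIH/3T3 background, conditioned-medium activated. 24hr exposure, luminescence endpoint.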
Experiment [18] deals with Estrogen receptor (Homo sapiens) (UniProt P03372). The experiment in a line: qHTS assay to identify small molecule antagonists of the estrogen receptor alpha (ER-alpha) signaling pathway using the BG1 cell line in the presence of 0.1 nM 17-beta-estradiol (AID 1259244). Further: nearly all actives have a fitted effect of over 50% in size. Further: potency means the concentration at half of the fitted maximal effect. In a few lines:
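Seeding of stripped-serum-adapted VM7Luc4E2 cells, 24 h attachment, compound transfer, then 0.1 nM final 17beta-estradiol; after 22 h incubation, ONE-Glo reagent and luminescence reading.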

Chain of Estrogen receptor (Homo sapiens) (P03372 whole entry, looked up): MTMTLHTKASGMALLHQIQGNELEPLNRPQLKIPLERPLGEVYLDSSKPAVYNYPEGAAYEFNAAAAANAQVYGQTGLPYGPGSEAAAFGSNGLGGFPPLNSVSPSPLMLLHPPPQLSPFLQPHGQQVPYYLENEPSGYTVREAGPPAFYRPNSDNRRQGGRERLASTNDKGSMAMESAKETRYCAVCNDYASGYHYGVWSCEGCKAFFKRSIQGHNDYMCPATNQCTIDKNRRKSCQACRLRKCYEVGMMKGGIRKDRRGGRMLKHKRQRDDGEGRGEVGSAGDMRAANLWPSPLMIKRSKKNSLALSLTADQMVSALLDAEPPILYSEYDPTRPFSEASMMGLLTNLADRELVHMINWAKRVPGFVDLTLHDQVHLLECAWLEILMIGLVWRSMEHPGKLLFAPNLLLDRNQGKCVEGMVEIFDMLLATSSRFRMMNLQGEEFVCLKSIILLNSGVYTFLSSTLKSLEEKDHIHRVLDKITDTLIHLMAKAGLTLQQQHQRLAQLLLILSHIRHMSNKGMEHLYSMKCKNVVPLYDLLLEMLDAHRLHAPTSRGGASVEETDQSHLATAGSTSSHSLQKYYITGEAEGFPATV

Take `O=C1c2c(O)cccc2Cc2cccc(O)c21`: the Potency result in [1], in [2], in experiment [3], in experiment [4], in experiment [5] and in [6] was “inactive” each time. The Potency entry in [7], in [8], in experiment [9], in [10], in experiment [11] and in experiment [12] was “inactive” in each case. Besides, the Potency entry in experiment [13], in [14], in experiment [15] and in experiment [17] was “inactive” throughout. Also, in [16], the result was inactive.

With `CC(=O)C(=O)O`, the Potency entry in experiment [1], in experiment [2], in experiment [3], in experiment [4], in experiment [5] and in experiment [6] was “inactive” in each case. Further, the Potency entry in experiment [7], in experiment [8], in experiment [9], in experiment [10], in experiment [12] and in experiment [13] was “inactive” throughout. The Potency entry in [14], in experiment [15] and in [17] was “inactive” throughout. The outcome in experiment [16] was inactive.

In the case of `COc1ccc2cc(S(=O)(=O)N[C@H](CC(=O)N[C@H](Cc3ccc(CN4[C@H](C)CCC[C@@H]4C)cc3)C(=O)N(C)C(C)C)c3ccc4c(c3)OCO4)ccc2c1`, the Potency is 52 µM (active) in experiment [1]; 52 µM (active) in [3]; 41.3 µM (active) in experiment [4]; 46.3 µM (active) in experiment [5]; 29 µM (active) in experiment [9]; 46 µM (active) in [10]. Also, the results for the Potency in [18], in experiment [14] and in experiment [15] were 51.6 µM (active), 25.8 µM (active) and 29 µM (active), respectively. In addition, the Potency entry in experiment [12], in experiment [13] and in experiment [17] was “inactive” each time. Besides, the result in [16] was inactive.

As to `NC1CCCCC1`, the Potency result in [1], in experiment [2], in [3], in [4], in experiment [5] and in experiment [6] was “inactive” throughout. The Potency entry in experiment [7], in experiment [8], in [9], in experiment [10], in [18] and in [12] was “inactive” each time. Moreover, the Potency entry in experiment [13], in experiment [14], in experiment [15] and in experiment [17] was “inactive” throughout. For the same compound, the compound was classed as inactive in experiment [16].

Take `NC(CO)(CO)CO`: the Potency entry in experiment [1], in [2], in experiment [3], in [4], in experiment [5] and in experiment [6] was “inactive” each time. Besides, the Potency result in experiment [7], in experiment [8], in [9], in experiment [10], in experiment [18] and in experiment [11] was “inactive” in each case. Further, the Potency entry in [12], in experiment [13], in experiment [14], in experiment [15] and in experiment [17] was “inactive” each time. Besides, the compound was called inactive in experiment [16].

As for `CC(C)C(=O)Nc1ccc([N+](=O)[O-])c(C(F)(F)F)c1`, the Potency entry in experiment [1], in [2], in [3], in experiment [6], in [7] and in [8] was “inactive” each time. Besides, the Potency entry in experiment [9], in [10], in experiment [11], in experiment [12], in [13] and in [14] was “inactive” throughout. The Potency entry in [15] is “inactive”. In addition, the Potency in [4] is 17.9 µM (active) and 21.9 µM (active) and 10.7 µM (active); in [5], 22.5 µM (active) and 21.9 µM (active) and 9.52 µM (active); in [18], 56 µM (active) and 48.6 µM (active) and 29.8 µM (active); in experiment [17], 17.7 µM (active). Further, the result in experiment [16] was inactive.

With `COc1ccc(CN(CCN(C)C)c2ccccn2)cc1`, the Potency result in [1], in experiment [2], in experiment [6], in experiment [8], in [9] and in experiment [10] was “inactive” in each case. The Potency entry in experiment [11], in [12], in experiment [13], in [14], in experiment [15] and in experiment [17] was “inactive” throughout. The result in experiment [16] was inactive.

As to `CCCC[P+](CCCC)(CCCC)CCCC`, the Potency entry in experiment [1], in [2], in [3], in experiment [5], in experiment [6] and in [7] was “inactive” each time. Also, the Potency entry in experiment [8], in experiment [9], in [10], in [12], in [13] and in [14] was “inactive” each time. The Potency result in experiment [15] and in experiment [17] was “inactive” throughout. In addition, the Potency in [4] was 19.4 µM (active) and 4.36 µM (active). Also, the call in experiment [16] was inactive.

For `CN[C@H]1CC[C@@H](c2ccc(Cl)c(Cl)c2)c2ccccc21`, the Potency in experiment [1] is 19 µM (active); in [3], 23.9 µM (active); in [4], 21.3 µM (active); in experiment [11], 2.82 µM (active); in [17], 18.8 µM (active). In addition, the Potency entry in experiment [7], in experiment [9], in [12], in experiment [14] and in [15] was “inactive” in each case. For the same compound, in experiment [16], the compound was called inactive.

With `C/C=C/C=C/C(=O)O`, the Potency result in experiment [1], in experiment [2], in experiment [3], in experiment [4], in [5] and in experiment [6] was “inactive” in each case. For the same compound, the Potency entry in experiment [7], in experiment [8], in experiment [9], in experiment [10], in experiment [11] and in [12] was “inactive” each time. Also, the Potency entry in [13], in experiment [14], in experiment [15] and in experiment [17] was “inactive” throughout. For the same compound, in experiment [16], the call was inactive.

Turning to `CN1CCc2cccc3c2[C@H]1Cc1ccc(O)c(O)c1-3`, the Potency entry in experiment [1], in experiment [2], in [6], in experiment [7], in experiment [8] and in [11] was “inactive” in each case. The Potency result in experiment [12] and in experiment [13] was “inactive” each time. In addition, the Potency in experiment [3] was 49.5 µM (active) and 18.3 µM (active) and 23.9 µM (active); in experiment [4] it was 14 µM (active) and 8.17 µM (active) and 23.9 µM (active); in experiment [5], 24.8 µM (active) and 14.5 µM (active); in [9], 49.1 µM (active) and 20.4 µM (active); in experiment [10], 55 µM (active) and 22.8 µM (active); in [18], 49.1 µM (active) and 11.9 µM (active). Also, the Potency in [14] was 27.6 µM (active) and 22.8 µM (active); in [15], 30.9 µM (active) and 18.1 µM (active) and 21.1 µM (active); in experiment [17], 2.87 µM (active) and 18.8 µM (active). For the same compound, the outcome in experiment [16] was inactive.

On to `CCCCC(CC)C(=O)O` (configuration not stated), for which the Potency result in experiment [1], in [2], in experiment [3], in experiment [4], in experiment [5] and in [6] was “inactive” throughout. Besides, the Potency result in experiment [7], in experiment [8], in [9], in [10], in [12] and in experiment [13] was “inactive” in each case. The Potency result in experiment [14], in experiment [15] and in [17] was “inactive” throughout. Further, in [16], the call was inactive.

Regarding `O=C(O)CC(O)C(=O)O` (configuration not stated), the Potency entry in [1], in [2], in [3], in experiment [4], in experiment [5] and in experiment [6] was “inactive” each time. The Potency result in experiment [7], in [8], in experiment [9], in [10], in experiment [11] and in experiment [12] was “inactive” in each case. In addition, the Potency result in experiment [13], in experiment [14], in [15] and in experiment [17] was “inactive” throughout. Also, the compound was called inactive in [16].
